This is an account of results in ChEMBL document CHEMBL4513146, “CO-ADD screening of Karazin Kharkiv National University (Ukraine) compounds”.

Measured potencies and affinities stand elsewhere.

In assay [1] the test system is Klebsiella pneumoniae. To be noted: Concentration 32 ug.mL-1;; ASSAY_TEST Inhibition of Bacterial Growth; detection method Absorption (OD600); MEDIA CAMHB; plate type 384well; NBS; CORNING #3640; time 18 hr.
In assay [2] the test system is Candida albicans. To be noted: Concentration 32 ug.mL-1; ASSAY_TEST Inhibition of Fungal Growth; detection method Absorption (OD530).
Assay [3] relates to Cryptococcus neoformans. Particulars: Concentration 32 ug.mL-1; ASSAY_TEST Inhibition of Fungal Growth; detection method Resazurin; Absorption (OD600-OD570); plate type 384well; NBS; CORNING #3640. On the technique in general: Alamar Blue is a resazurin reagent that responds to reducing activity.

For orientation: Inhibition means the relative decrease from the control value, in per cent.

As to `Cc1ccc(-c2cc3c4nn(CC(=O)Nc5ccc(Cl)cc5)c(=O)n4ccn3n2)cc1C`, the Inhibition in assay [1] is -7.29%; in assay [2] it was 11.19%; in assay [3], -17.93%.
For `COc1ccc(N(Cc2ccc(F)cc2)S(=O)(=O)c2ccc3nncn3c2)cc1` the same measures were 12.52%, 2.69% and 2.37%.
For `CSc1cccc(NC(=O)Cn2nc3c(Sc4ccc(C)cc4C)nccn3c2=O)c1` the same measures were -1.53%, 2.24% and -22%.
Consider `CCc1cccc(NC(=O)Cn2nc3ccc(SC(C)C)nn3c2=O)c1`, for which the Inhibition in assay [1] is recorded as 7.23%; in assay [2], 12.21%; in assay [3], -12.08%.
For `CC(C)c1nnc2c(=O)n(CC(=O)Nc3ccc(Cl)cc3)c3ccccc3n12`, the Inhibition in assay [1] is on record as 16.79%; in assay [2], 3.6%; in assay [3] it was -17.29%.
For `Cn1c(=O)c2ccc(C(=O)NC3CCCC3)cc2n2c(SCc3c(F)cccc3Cl)nnc12` the same measures were 14.92%, 3.13% and -23.81%.
As for `O=C(Cn1nc2c(N3CCOCC3)nccn2c1=O)Nc1cccc(C(F)(F)F)c1`, the Inhibition in assay [1] is on record as 0.9%; in assay [2], 5.11%; in assay [3], -4.42%.
For `CSc1ccc(CNC(=O)Cn2nc3c(Oc4cccc(C)c4C)nccn3c2=O)cc1`, in that order: 12.69%, 0.27% and -6.54%.
For `Cc1cccc(Oc2nccn3c(=O)n(CC(=O)Nc4ccccc4C(F)(F)F)nc23)c1C` the same measures were 10.49%, -0.97% and -7.67%.
As to `CCCc1nnc2c(=O)n(CC(=O)Nc3cccc(C#N)c3)c3ccccc3n12`, the Inhibition in assay [1] is 0.67%; in assay [2], -0.31%; in assay [3], -17.76%.
